Data from PubChem BioAssay AID1159580 (chemical genetic matrix, 2015).
The campaign covered roughly 5,500 compounds. About 2,000 (36%) were called active. Another 18% or so got no clear call; they are omitted. No stated cut-off is given here; in the data, active means normalized growth mostly below about 0.91 (no sharp cut-off); inconclusive means no clear call, values can overlap the other calls; inactive means mostly above about 0.92. Some of the results follow.

Assay: chemical genetic growth profiling, strain panel (AID 1159580);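 further: tested at 20 µM; growth read once vehicle control cultures reached saturation at 30 °C; 1 = growth at the plate median or of vehicle wells; lower values mean less growth of the strain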
Settings: growth OD

Measured: normalized growth

O=C(/C=C(\O)c1ccccc1)c1ccccc1O
active: S. cerevisiae deletion strains, locus YJL187C, strain SWE1 (second series), hits give low values 0.456 | S. cerevisiae deletion strains, locus YJL187C, strain SWE1, hits give low values 0.785 | S. cerevisiae deletion strains, locus YKL009W, strain mrt4, hits give low values 0.78 | S. cerevisiae deletion strains, locus YKL160W, strain elf1, hits give low values 0.823 | S. cerevisiae deletion strains, locus YKL190W, strain CNB1, hits give low values 0.902 | S. cerevisiae deletion strains, locus YKR001C, strain vps1, hits give low values 0.73 | S. cerevisiae deletion strains, locus YKR026C, strain gcn3, hits give low values 0.895 | S. cerevisiae deletion strains, locus YKR091W, strain srl3, hits give low values 0.904 | S. cerevisiae deletion strains, locus YLL001W, strain dnm1, hits give low values 0.769 | S. cerevisiae deletion strains, locus YLL026W, hits give low values 0.864 | S. cerevisiae deletion strains, locus YLL041C, strain sdh2, hits give low values 0.869 | S. cerevisiae deletion strains, locus YLR027C, strain aat2, hits give low values 0.685 | S. cerevisiae deletion strains, locus YLR039C, strain RIC1, hits give low values 0.137 | S. cerevisiae deletion strains, locus YLR058C, strain SHM2, hits give low values 0.442 | S. cerevisiae deletion strains, locus YLR221C, strain rsa3, hits give low values 0.601 | S. cerevisiae deletion strains, locus YLR258W, strain gsy2, hits give low values 0.818 | S. cerevisiae deletion strains, locus YLR262C, strain YPT6 (second series), hits give low values 0.391 | S. cerevisiae deletion strains, locus YLR262C, strain YPT6, hits give low values 0.463 | S. cerevisiae deletion strains, locus YLR268W, strain sec22, hits give low values 0.836 | S. cerevisiae deletion strains, locus YLR320W, strain mms22, hits give low values 0.767 | S. cerevisiae deletion strains, locus YLR342W, strain FKS1, hits give low values 0.903 | S. cerevisiae deletion strains, locus YLR357W, strain rsc2, hits give low values 0.785 | S. cerevisiae deletion strains, locus YLR370C, strain arc18, hits give low values 0.864 | S. cerevisiae deletion strains, locus YLR371W, strain rom2, hits give low values 0.801 | S. cerevisiae deletion strains, locus YLR418C, strain cdc73, hits give low values 0.64 | S. cerevisiae deletion strains, locus YML016C, strain PPZ1, hits give low values 0.633 | S. cerevisiae deletion strains, locus YML032C, strain rad52, hits give low values 0.453 | S. cerevisiae deletion strains, locus YML120C, strain ndi1, hits give low values 0.589 | S. cerevisiae deletion strains, locus YML124C, strain tub3, hits give low values 0.901 | S. cerevisiae deletion strains, locus YMR058W, strain fet3, hits give low values 0.21 | S. cerevisiae deletion strains, locus YMR129W, hits give low values 0.847 | S. cerevisiae deletion strains, locus YMR205C, strain PFK2, hits give low values 0.613 | S. cerevisiae deletion strains, locus YMR223W, strain ubp8, hits give low values 0.826 | S. cerevisiae deletion strains, locus YMR231W, strain pep5, hits give low values 0.083 | S. cerevisiae deletion strains, locus YMR307W, strain GAS1, hits give low values 0.523 | S. cerevisiae deletion strains, locus YNL071W, strain lat1, hits give low values 0.581 | S. cerevisiae deletion strains, locus YNL153C, strain GIM3, hits give low values 0.582 | S. cerevisiae deletion strains, locus YNL209W, strain ssb2, hits give low values 0.648 | S. cerevisiae deletion strains, locus YNL233W, strain BNI4, hits give low values 0.707 | S. cerevisiae deletion strains, locus YNL322C, strain KRE1 (second series), hits give low values 0.789 | S. cerevisiae deletion strains, locus YNR049C, strain mso1, hits give low values 0.892 | S. cerevisiae deletion strains, locus YNR052C, strain pop2, hits give low values 0.556 | S. cerevisiae deletion strains, locus YOL147C, strain pex11, hits give low values 0.531 | S. cerevisiae deletion strains, locus YOR001W, strain rrp6, hits give low values 0.733 | S. cerevisiae deletion strains, locus YOR069W, strain VPS5, hits give low values 0.719 | S. cerevisiae deletion strains, locus YOR070C, strain gyp1, hits give low values 0.921 | S. cerevisiae deletion strains, locus YOR083W, strain WHI5, hits give low values 0.745 | S. cerevisiae deletion strains, locus YOR106W, strain vam3, hits give low values 0.0896 | S. cerevisiae deletion strains, locus YOR144C, strain elg1, hits give low values 0.724 | S. cerevisiae deletion strains, locus YOR184W, strain ser1, hits give low values 0.703 | S. cerevisiae deletion strains, locus YOR265W, strain rbl2, hits give low values 0.849 | S. cerevisiae deletion strains, locus YOR270C, strain vph1, hits give low values 0.607 | S. cerevisiae deletion strains, locus YOR290C, strain snf2, hits give low values 0.676 | S. cerevisiae deletion strains, locus YPL051W, strain arl3, hits give low values 0.568 | S. cerevisiae deletion strains, locus YPL078C, strain atp4, hits give low values 0.795 | S. cerevisiae deletion strains, locus YPL240C, strain hsp82, hits give low values 0.78 | S. cerevisiae deletion strains, locus YPL241C, strain CIN2, hits give low values 0.928 | S. cerevisiae deletion strains, locus YPR163C, strain tif3, hits give low values 0.755 | S. cerevisiae deletion strains, locus YPR167C, strain met16, hits give low values 0.852 | S. cerevisiae deletion strains, strain wtn01, hits give low values 0.843 | S. cerevisiae strains, strain wild type, hits give low values 0.545
inactive: S. cerevisiae deletion strains, locus YKL068W, hits give low values 0.969 | S. cerevisiae deletion strains, locus YKL085W, strain MDH1 (second series), hits give low values 0.963 | S. cerevisiae deletion strains, locus YKL085W, strain MDH1, hits give low values 0.963 | S. cerevisiae deletion strains, locus YLR102C, strain apc9, hits give low values 0.997 | S. cerevisiae deletion strains, locus YLR342W, strain FKS1 (second series), hits give low values 0.849 | S. cerevisiae deletion strains, locus YLR384C, strain iki3, hits give low values 0.92 | S. cerevisiae deletion strains, locus YMR078C, strain ctf18, hits give low values 0.948 | S. cerevisiae deletion strains, locus YMR125W, strain sto1, hits give low values 0.991 | S. cerevisiae deletion strains, locus YNL067W, strain RPL9B, hits give low values 0.929 | S. cerevisiae deletion strains, locus YNL128W, strain TEP1, hits give low values 0.855 | S. cerevisiae deletion strains, locus YNL248C, strain rpa49, hits give low values 0.91 | S. cerevisiae deletion strains, locus YNL250W, strain rad50, hits give low values 0.97 | S. cerevisiae deletion strains, locus YNL271C, strain bni1, hits give low values 0.951 | S. cerevisiae deletion strains, locus YNL298W, strain CLA4, hits give low values 0.926 | S. cerevisiae deletion strains, locus YNL307C, strain MCK1, hits give low values 0.928 | S. cerevisiae deletion strains, locus YOL012C, strain htz1 0.3 | S. cerevisiae deletion strains, locus YOR061W, strain CKA2, hits give low values 0.93 | S. cerevisiae deletion strains, locus YOR080W, strain dia2, hits give low values 0.929 | S. cerevisiae deletion strains, locus YOR136W, strain idh2, hits give low values 0.939 | S. cerevisiae deletion strains, locus YOR316C, strain cot1, hits give low values 0.941 | S. cerevisiae deletion strains, locus YPL106C, strain sse1, hits give low values 0.933 | S. cerevisiae deletion strains, locus YPR119W, strain clb2, hits give low values 0.951 | S. cerevisiae deletion strains, locus YPR141C, strain kar3, hits give low values 0.967
